In all, about 310,000 compounds went through this assay and about 14,000 (4.5%) showed an effect of 50% or more. Effects have a minus sign here. The sample as a whole holds a higher share of strong results than the screen did.
biological target: human ether-à-go-go-related gene (hERG) potassium channel (human, UniProt Q12809); experiment: primary screen, population patch clamp on CHO cells stably expressing hERG; higher = less effect of the substance
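Further: peak tail current of the secondary pulse compared with the same well before compound.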

human ether-à-go-go-related gene (hERG) potassium channel, sequence (Q12809 whole entry, looked up): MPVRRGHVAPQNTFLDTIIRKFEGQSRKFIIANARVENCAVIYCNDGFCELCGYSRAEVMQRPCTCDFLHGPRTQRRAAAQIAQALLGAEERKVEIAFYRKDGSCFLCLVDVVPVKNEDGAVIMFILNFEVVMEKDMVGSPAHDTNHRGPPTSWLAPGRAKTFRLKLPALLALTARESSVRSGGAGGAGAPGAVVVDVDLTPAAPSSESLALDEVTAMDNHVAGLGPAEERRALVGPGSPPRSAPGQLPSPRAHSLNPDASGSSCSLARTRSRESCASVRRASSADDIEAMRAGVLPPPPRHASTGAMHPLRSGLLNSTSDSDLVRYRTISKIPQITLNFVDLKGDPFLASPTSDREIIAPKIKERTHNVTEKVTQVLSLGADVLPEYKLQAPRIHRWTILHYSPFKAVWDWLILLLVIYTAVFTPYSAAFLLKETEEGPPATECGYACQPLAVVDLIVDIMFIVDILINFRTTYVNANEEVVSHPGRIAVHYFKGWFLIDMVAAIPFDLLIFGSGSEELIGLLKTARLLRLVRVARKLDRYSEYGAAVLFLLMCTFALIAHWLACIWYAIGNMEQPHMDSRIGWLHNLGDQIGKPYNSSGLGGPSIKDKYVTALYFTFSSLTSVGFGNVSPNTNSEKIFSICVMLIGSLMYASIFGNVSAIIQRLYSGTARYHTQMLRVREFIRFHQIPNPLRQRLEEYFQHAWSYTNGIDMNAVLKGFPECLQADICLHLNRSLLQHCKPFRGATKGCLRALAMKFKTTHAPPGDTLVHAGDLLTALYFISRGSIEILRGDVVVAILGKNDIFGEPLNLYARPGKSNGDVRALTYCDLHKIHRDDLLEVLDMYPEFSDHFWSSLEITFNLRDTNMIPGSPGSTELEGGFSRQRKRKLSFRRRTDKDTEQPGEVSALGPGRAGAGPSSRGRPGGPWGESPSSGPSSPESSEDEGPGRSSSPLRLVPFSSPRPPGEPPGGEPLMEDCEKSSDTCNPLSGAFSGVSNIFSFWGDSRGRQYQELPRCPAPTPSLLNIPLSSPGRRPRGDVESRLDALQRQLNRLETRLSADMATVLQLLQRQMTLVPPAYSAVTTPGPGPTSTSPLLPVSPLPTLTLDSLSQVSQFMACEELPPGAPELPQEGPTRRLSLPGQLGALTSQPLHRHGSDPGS

Structure (SMILES) | hERG current change (%, negative = inhibition) at 10uM [%]
COc1cccc(CNC(=O)CN(C)S(=O)(=O)c2ccc3c(c2)n(C)c(=O)c(=O)n3C)c1 | 10.3
COP(=O)(NS(=O)(=O)c1ccccc1)OC | 19.9
COc1ccc(OCC(=O)Nc2ccc3c(c2)nc(CCN2CCCCC2)n3C)cc1 | -65.5
CCCc1cc(=O)[nH]c(SCC(=O)c2cc(C)n(CC(F)(F)F)c2C)n1 | 7.55
Cc1ccc2nc(N(CCCN(C)C)C(=O)c3ccc4c(c3)CCCC4)sc2c1.Cl | -71.5
Cc1ccc2c(c1)c1c(n2CCc2ccc(C)nc2)CCN(C)C1 | -15.8
COc1ccc(OCC(=O)Nc2ccc3c(c2)nc(CCN2CCN(C)CC2)n3C)cc1 | -8.47
N/C(=N\OC(=O)C(c1ccccc1)c1ccccc1)c1ccccn1 | 8.35
O=C1CC(NCc2ccc3c(c2)OCO3)C(=O)N1Cc1ccc2c(c1)OCO2 (stereo not shown) | -4.06
Cc1ccc2nc(N(CCCN(C)C)C(=O)c3ccco3)sc2c1.Cl | -65.4
O=C(COc1ccc(Cl)cc1)N1CCN(S(=O)(=O)c2ccccc2)CC1 | -54.6
CCOc1ccc2nc(NC(=S)N(C)C)sc2c1 | 13
COc1cccc(C(=O)C2CCCN(Cc3ccon3)C2)c1 (stereo not shown) | 8.72
COc1ccc(C(=O)NC(C)CCc2ccccc2)cc1 (stereo not shown) | -2.64
O=C(CSc1ccccc1)Nc1ccc(N2CCOCC2)c(F)c1 | 11.8
CCOc1cc(/C=N/NC(=O)c2ccc(CN3CCOCC3)cc2)ccc1OC | -19.1
COc1cc(C2C(C#N)=C(N)Oc3c2c(-c2ccccc2)nn3-c2ccccc2)cc(OC)c1OC (stereo not shown) | -65
CCc1nnc(NS(=O)(=O)c2ccc(NC(=O)/C=C/c3ccc(F)cc3)cc2)s1 | 8.28
O=[N+]([O-])c1ccc(Sc2ccccn2)nc1 | 10.8
CCCN(Cc1cc2ccccc2[nH]c1=O)C(=O)c1cccc([N+](=O)[O-])c1 | -16.8
O=C(CN1CCN(Cc2ccccc2)CC1)N/N=C/c1cccnc1 | -12.8
Cl.O=C(NCCN1CCN(c2ccccc2)CC1)c1ccccc1F | -11

Structure (SMILES) | hERG current change (%, negative = inhibition) at 10uM [%]
O=C(C1CCCN(c2ncnc3c2nc2n3CCCCC2)C1)N1CCN(c2ccccc2)CC1 (stereo not shown) | -74
OCC1(Cc2ccc(F)cc2)CCCN(Cc2ccc(F)cc2Cl)C1 (stereo not shown) | -2.59
Cc1cc(C(=O)OCC(=O)Nc2nc(-c3ccccc3)cs2)c(C)o1 | 15.8
O=C(CN1CCN(c2ccccc2)CC1)NC(=O)NCc1ccco1 | 9.72
C=CCn1c(NCc2ccccc2)nc2ccccc21 | -26.4
O=C(Nc1cccc(C(=O)N2CCN(c3cccc(Cl)c3)CC2)c1)c1ccccc1 | 4.69
Oc1ccccc1N1CCN(c2ncccn2)CC1 | 10.4
CC1=CC(=O)C=C(C)C1=NOc1ccc([N+](=O)[O-])cc1 | -3.45
CCC(C)(C)C1CCc2c(sc(NC(=O)c3ccccc3C(=O)O)c2C#N)C1 (stereo not shown) | 10.3
Cc1ccc(NC(=S)N(C)C)cc1C | -4.6
CCn1c(=O)cc(OCC(=O)NCCCN2CC(C)CC(C)C2)c2ccccc21 (stereo not shown) | -12.5
Cc1cc(C)n(CCNC(=O)C2CCC(=O)N(Cc3ccc(Cl)cc3)C2)n1 (stereo not shown) | 15.2
CCN1CCN(C(c2ccccc2)c2nnnn2Cc2ccc(OC)cc2)CC1.Cl (stereo not shown) | 10.7
COC(=O)NNC(=O)c1ccc(Cl)cc1Cl | 19.8
CCOC(=O)Cn1nnnc1CN(Cc1ccccc1)Cc1cc2cc(CC)ccc2[nH]c1=O | -11.2
O=C(CN1CCN(C(=O)c2ccco2)CC1)NCc1ccc(Cl)cc1 | -64.4
CCN(CC)S(=O)(=O)c1ccc(C(=O)NCC2(N3CCOCC3)CCCCC2)cc1 | -67.3
O=C(COc1cccc2c1CCN(Cc1ccccc1)C2=O)NCc1ccco1 | -70.3
COCC(=O)Nc1ccc(C(C)C)cc1 | -1.68
CC1(C)CC(=O)C=C(Nc2ccccc2O)C1 | 15.7
CC(=Nc1ccc2c(c1)CCC2)c1c(O)n(C)c(=O)n(C)c1=O | -3.93
CCN(C1=NS(=O)(=O)c2ccccc21)N(CC)S(=O)(=O)c1ccc(C)cc1 | 19.8

Structure (SMILES) | hERG current change (%, negative = inhibition) at 10uM [%]
CCN1CCN(c2nc3c(c(=O)[nH]c(=O)n3C)n2CCCc2ccccc2)CC1 | -79.2
COc1ccc(-n2nc(C(=O)NCC(=O)NC3CCCCCC3)c3ccccc3c2=O)c(OC)c1 | 11.1
C=CCN(CC=C)Cc1c(O)ccc2c(=O)c(-c3ccccc3)coc12 | -16.9
COC(=O)c1ccc(N2CCOCC2)c(NC(=O)c2ccc(Br)o2)c1 | 7.34
Cn1c(-c2ccc(F)cc2)cnc1NCc1ccc(C#N)cc1 | -73.7
CCOC(=O)C1CCCN(C(=O)c2cccc(N3C(=O)c4ccccc4C3=O)c2)C1 (stereo not shown) | -18.4
Cc1ccc(NC(=O)N2CCC(NC(=O)c3ccco3)CC2)cc1 | 4.55
CC(=O)N1CCN(C(=S)NCCc2ccccc2)CC1 | -4.66
CCN1C(=O)[C@H]2[C@@H](c3ccc(Cl)cc3)N3C(=O)CN(CCOC)C(=O)[C@@]3(C)[C@H]2C1=O | 3.18
COc1ccc(S(=O)(=O)NCc2ccco2)cc1C(=O)N1CCOCC1 | 21
CCOC(=O)/C=c1\s/c(=C\c2ccc(C(=O)OC)cc2)c(=O)n1CC(=O)Nc1ccccc1.Cl | 19.5
Cc1cccc(-c2c3c(=O)n(C)c(=O)n(C)c3cn2-c2ccccc2O)c1 | 1.06
CCCn1c(CN2CCN(C(=O)OCC)CC2)nc2cc([N+](=O)[O-])ccc21 | -64
O=C(CSc1ccc(F)cc1)Nc1ccc(N2CCOCC2)c(Cl)c1 | -20.3
NS(=O)(=O)c1ccc(NC(=O)COC(=O)c2ccc3c(c2)OCCO3)cc1 | 24
CCOC(=O)c1ccccc1NC(=S)N1CCC(N2CCCCC2)CC1 | -33.8
c1ccc(-c2noc(CC3CCCCC3)n2)nc1 | 6.32
CC(C)(C)c1ccc(NC(=S)NCc2cccs2)cc1 | 4.35
COc1ccc2c(c1)c1nc3ccccc3nc1n2Cc1ccc(OC(C)C)c(OC)c1 | -0.905
Cc1cccc(C(=O)NCC(=O)OCC(=O)N(C)CC(=O)Nc2ccccc2Cl)c1 | -40.5
COc1ccc(CN(C)CC(=O)c2c(N)n(Cc3ccccc3)c(=O)n(C)c2=O)c(OC)c1 | -66.1
Cn1c(=O)n(CCOc2ccc([N+](=O)[O-])cc2)c2ccccc21 | -65.3

Structure (SMILES) | hERG current change (%, negative = inhibition) at 10uM [%]
COC(=O)c1ccc2c(=O)n(CC3CCCO3)c(SCC(=O)Nc3ccccc3OC)nc2c1 (stereo not shown) | -4.41
CC(=O)Oc1ccccc1C(=O)N(C1CCCCC1)C1CCCCC1 | 15.3
Cc1ccc(Cl)cc1N1CCN(S(=O)(=O)c2cccc(S(=O)(=O)N3CCCC3)c2)CC1 | 2.64
CCN(CC(=O)NCc1cccs1)C(=O)CCOc1ccccc1C | -19.8
Cc1nn(C(=O)c2ccco2)c(C)c1Sc1ccc([N+](=O)[O-])cc1 | 20.8
CCN(CCC(=O)Nc1ccc(Br)c(C)c1)Cc1ccccc1.Cl | -36.8
CCc1ccc(OCCSc2nc3ccccc3n2CC(=O)O)cc1 | 3.37
COc1ccc(-c2coc3c(CN4CCOCC4)c(O)ccc3c2=O)cc1 | -21.1
COCCCn1c(=O)c2sccc2n2c(CCCC(=O)N3CCN(c4ccccn4)CC3)nnc12 | -2.18
O=C(/C=C/c1cccc(F)c1)N1CCc2ccccc21 | 4.51
Cc1ccc(CN2CCN(Cc3ccon3)CC2CCO)cc1 (stereo not shown) | -11.1
Cc1ccccc1-c1nc(CN2CCC(C(=O)O)CC2)c(C)o1 | -18.6
O=C(c1ccco1)N1CCN(C(=O)C2CC(c3ccc(Cl)cc3)=NO2)CC1 (stereo not shown) | -76.2
CN(Cc1ccccc1)S(=O)(=O)c1ccc(OCC(=O)N2CCC(C(N)=O)CC2)cc1 | -2.99
CCOC(=O)c1cnc2c(OC)cccc2c1Nc1ccc2c(c1)OCCO2 | -56.3
O=C(CCN1CCN(S(=O)(=O)c2ccc(F)cc2)CC1)Nc1ccccc1F | -8.34
COCCn1cc(C(=O)c2cc(Br)ccc2O)cc(C#N)c1=O | 2.45
CC(=O)c1ccc(N2CCN(C(=O)c3nn(Cc4ccccc4)c(=O)c4ccccc34)CC2)cc1 | -75.1
N=c1c2c3c(sc2ncn1CCCN1CCOCC1)CCCCC3 | -51.2
